According to PubChem BioAssay (Tox21):
Inconclusive results are not listed. Calls of active or inactive are those of the source. Unless noted, the call rests on the fitted dose curve.

What was measured:
[1] = qHTS assay to identify small molecule agonists of the peroxisome proliferator-activated receptor delta (PPARd) signaling pathway - cell viability counter screen (AID 743211; active means well fitted curve in the direction sought with a large enough effect in the repeat runs; an effect the other way counts as inactive or inconclusive; further: nearly all actives have a fitted effect of over 55% in size)
How it was run: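 Read-out: CellTiter-Glo luminescence, 30 min RT, measured in the same wells as the beta-lactamase reporter. Cells: GeneBLAzer PPAR delta UAS-bla HEK293H, 3000 cells/well, compound exposure 17 h at 37C.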

[2] = target: Peroxisome proliferator-activated receptor delta (Homo sapiens) (UniProt Q03181); test: qHTS assay to identify small molecule agonists of the peroxisome proliferator-activated receptor delta (PPARd) signaling pathway (AID 743212)
Peroxisome proliferator-activated receptor delta (Homo sapiens), sequence (Q03181 whole entry, looked up): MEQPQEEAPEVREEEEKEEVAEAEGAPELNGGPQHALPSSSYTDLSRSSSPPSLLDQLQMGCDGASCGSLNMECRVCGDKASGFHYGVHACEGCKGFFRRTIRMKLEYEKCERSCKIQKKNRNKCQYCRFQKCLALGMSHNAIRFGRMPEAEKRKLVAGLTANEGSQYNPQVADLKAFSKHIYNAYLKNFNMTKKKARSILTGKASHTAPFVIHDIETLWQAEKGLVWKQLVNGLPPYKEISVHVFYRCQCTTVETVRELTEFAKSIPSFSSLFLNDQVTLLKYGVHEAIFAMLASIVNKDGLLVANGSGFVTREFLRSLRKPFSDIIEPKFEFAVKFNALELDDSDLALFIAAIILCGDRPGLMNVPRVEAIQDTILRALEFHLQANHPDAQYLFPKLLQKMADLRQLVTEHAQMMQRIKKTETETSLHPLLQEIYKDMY
How it was run: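 Tox21 library screened in GeneBLAzer PPARd UAS-bla HEK293H cells. After compound treatment at 37 C, a FRET-based beta-lactamase substrate was applied for 2 h and fluorescence recorded.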

[3] = qHTS assay to identify small molecule antagonists of the peroxisome proliferator-activated receptor delta (PPARd) signaling pathway - cell viability counter screen (AID 743213; active means well fitted curve in the direction sought with a large enough effect in the repeat runs; an effect the other way counts as inactive or inconclusive; further: nearly all actives have a fitted effect of over 50% in size)
How it was run: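 CellTiter-Glo was added to PPARd-bla HEK293H wells following 17 h compound treatment in the presence of 300 nM L165041. Luminescence was recorded after 30 min at room temperature.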

[4] = target: Bile acid receptor (Homo sapiens) (UniProt Q96RI1); test: qHTS assay to identify small molecule antagonists of the farnesoid-X-receptor (FXR) signaling pathway (AID 743217; active means well fitted inhibition curve with a large enough effect in the signal ratio in the repeat runs, not every such curve was filed as active; the % refers to the signal ratio)
Bile acid receptor (Homo sapiens), sequence (Q96RI1 whole entry, looked up): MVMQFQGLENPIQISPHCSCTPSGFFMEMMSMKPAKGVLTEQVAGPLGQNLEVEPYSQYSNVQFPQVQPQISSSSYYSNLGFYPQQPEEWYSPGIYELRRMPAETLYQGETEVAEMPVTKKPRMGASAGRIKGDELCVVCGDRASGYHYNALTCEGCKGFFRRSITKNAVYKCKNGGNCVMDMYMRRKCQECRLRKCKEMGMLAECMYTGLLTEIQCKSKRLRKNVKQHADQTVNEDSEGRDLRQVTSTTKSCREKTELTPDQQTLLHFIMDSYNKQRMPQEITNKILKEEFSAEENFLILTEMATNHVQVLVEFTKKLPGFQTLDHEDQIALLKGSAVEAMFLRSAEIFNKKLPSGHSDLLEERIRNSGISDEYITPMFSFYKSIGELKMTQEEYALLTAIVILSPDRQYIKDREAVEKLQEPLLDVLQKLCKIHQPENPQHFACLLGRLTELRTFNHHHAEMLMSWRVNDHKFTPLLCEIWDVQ
How it was run: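 Test compounds are pin-transferred onto FXR-bla HEK 293T cells, then chenodeoxycholic acid is added at 50 uM final. After 16 h at 37 °C, LiveBLAzer B/G substrate is applied for 2 h at room temperature and fluorescence read.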

[5] = qHTS assay to identify small molecule agonists of the farnesoid-X-receptor (FXR) signaling pathway - cell viability counter screen (AID 743218; active means well fitted curve in the direction sought with a large enough effect in the repeat runs; an effect the other way counts as inactive or inconclusive; further: nearly all actives have a fitted effect of over 45% in size)
How it was run: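 Quantitative HTS counter screen measuring ATP-based viability via CellTiter-Glo luminescence in HEK 293T cells carrying a UAS-driven beta-lactamase reporter, after 16 h compound exposure at 37 C.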

[6] = target: Bile acid receptor (Homo sapiens) (UniProt Q96RI1); test: qHTS assay to identify small molecule agonists of the farnesoid-X-receptor (FXR) signaling pathway (AID 743220; active means well fitted activation curve with a large enough effect in the signal ratio in the repeat runs, not every such curve was filed as active; the % refers to the signal ratio)
How it was run: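 FXR-UAS-bla HEK 293T cells carrying a UAS-driven beta-lactamase reporter were plated for 5 h at 37C/5% CO2, then exposed to DMSO-dissolved Tox21 10K compounds for 16 h at 37C. A LiveBLAzer B/G FRET substrate was loaded for 2 h at room temperature before fluorescence reading.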

[7] = qHTS assay to identify small molecule antagonists of the farnesoid-X-receptor (FXR) signaling pathway - cell viability counter screen (AID 743221; active means well fitted cell-killing curve with a large enough effect in the repeat runs, not every such curve was filed as active; further: nearly all actives have a fitted effect of over 50% in size)
How it was run: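 HEK 293T FXR-bla cells, 5 h pre-incubation; compound + CDCA 50 uM final, 16 h, 37 C; beta-lactamase FRET read first, then CellTiter-Glo luminescence, 30 min RT.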

[8] = target: Vitamin D3 receptor (Homo sapiens) (UniProt P11473); test: qHTS assay to identify small molecule agonists of the vitamin D receptor (VDR) signaling pathway (AID 743222)
Vitamin D3 receptor (Homo sapiens), sequence (P11473 whole entry, looked up): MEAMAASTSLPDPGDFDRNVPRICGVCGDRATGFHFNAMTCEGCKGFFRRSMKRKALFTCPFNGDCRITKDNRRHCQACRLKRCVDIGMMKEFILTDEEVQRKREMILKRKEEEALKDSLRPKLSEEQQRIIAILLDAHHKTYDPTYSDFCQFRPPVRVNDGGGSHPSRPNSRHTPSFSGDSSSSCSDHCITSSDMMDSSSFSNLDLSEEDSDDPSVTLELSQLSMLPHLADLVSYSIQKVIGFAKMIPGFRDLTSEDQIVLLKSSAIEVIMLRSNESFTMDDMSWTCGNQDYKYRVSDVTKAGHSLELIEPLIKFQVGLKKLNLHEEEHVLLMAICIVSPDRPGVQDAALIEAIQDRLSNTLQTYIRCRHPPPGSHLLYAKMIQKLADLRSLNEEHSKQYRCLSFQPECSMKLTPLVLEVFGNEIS
How it was run: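 Tox21 cell reporter format: VDR-bla line, 16 h compound exposure in 5% CO2 at 37C, then fluorescence intensity after 2 h with LiveBLAzer B/G FRET substrate.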

[9] = target: Vitamin D3 receptor (Homo sapiens) (UniProt P11473); test: qHTS assay to identify small molecule antagonists of the vitamin D receptor (VDR) signaling pathway (AID 743223; active means well fitted inhibition curve with a large enough effect in the signal ratio in the repeat runs, not every such curve was filed as active; the % refers to the signal ratio)
How it was run: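 Beta-lactamase reporter read-out: FRET substrate fluorescence after 2 h at room temperature, following 16 h exposure of VDR-bla cells to test compound plus 3 nM (final) 1alpha,25-dihydroxyvitamin D3 agonist at 37C.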

[10] = qHTS assay to identify small molecule agonists of the vitamin D receptor (VDR) signaling pathway - cell viability counter screen (AID 743224; active means well fitted curve in the direction sought with a large enough effect in the repeat runs; an effect the other way counts as inactive or inconclusive; further: series mostly up to about 63 µM; nearly all actives have a fitted effect of over 50% in size)
How it was run: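 CellTiter-Glo viability readout on VDR-bla cells, measured after 16 h of compound treatment at 37C in the same wells.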

[11] = qHTS assay to identify small molecule antagonists of the vitamin D receptor (VDR) signaling pathway - cell viability counter screen (AID 743225; active means well fitted curve in the direction sought with a large enough effect in the repeat runs; an effect the other way counts as inactive or inconclusive; further: nearly all actives have a fitted effect of over 50% in size)
How it was run: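 Viability counter screen run in the same wells as the beta-lactamase reporter assay: HEK 293T VDR-UAS-bla cells, 16 h compound exposure at 37C with 3 nM (final) 1-alpha,25-dihydroxyvitamin D3. CellTiter-Glo luminescence, 30 min, room temperature.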

[12] = qHTS assay to identify small molecule agonists of the NFkB signaling pathway - cell viability counter screen (AID 1159515); further: series mostly up to about 61 µM; nearly all actives have a fitted effect of over 55% in size
How it was run: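 Tox21 library compounds were tested for cytotoxicity against NFkB-bla ME-180 cells during a 5 hr exposure at 37 C. CellTiter-Glo luminescence served as the viability read-out.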

[13] = qHTS assay to identify small molecule agonists of the endoplasmic reticulum stress response signaling pathway (AID 1159516; active means well fitted activation curve with a large enough effect in the signal ratio in the repeat runs, not every such curve was filed as active; the % refers to the signal ratio)
How it was run: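 Fluorescence at 460 and 530 nm (405 nm excitation) reports beta-lactamase from an ER stress response element in HeLa cells treated 5 hr at 37 C.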

[14] = qHTS assay to identify small molecule agonists of the endoplasmic reticulum stress response signaling pathway - cell viability counter screen (AID 1159517)
How it was run: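 In parallel with the ESRE reporter read, cytotoxicity was scored by CellTiter-Glo luminescence (30 min, room temperature) on HeLa ESRE-bla cells dosed for 5 hr.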

[15] = qHTS assay to identify small molecule antagonists of the retinoid-related orphan receptor gamma (ROR-gamma) signaling pathway - cell viability counter screen (AID 1159520; active means well fitted curve in the direction sought with a large enough effect in the repeat runs; an effect the other way counts as inactive or inconclusive; further: nearly all actives have a fitted effect of over 50% in size)
How it was run: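 Tet-on ROR gamma CHO cells were given compounds for 2 hr, then doxycycline hyclate at 1 uM final, and incubated 16 hr at 37 C. Viability was measured as ATP content by CellTiter-Glo luminescence.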

[16] = target: Nuclear receptor ROR-gamma (Homo sapiens) (UniProt P51449); test: qHTS assay to identify small molecule antagonists of the retinoid-related orphan receptor gamma (ROR-gamma) signaling pathway (AID 1159521; active means well fitted curve in the direction sought with a large enough effect in the repeat runs; an effect the other way counts as inactive or inconclusive)
How it was run: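 Luminescence readout (ONE-Glo, 30 min RT) after 16 h doxycycline induction; loss of signal scored as antagonism. CHO cells with TET-inducible RORγ and RORE-LUC reporter; compounds added 2 h before 1 uM final doxycycline.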

[17] = qHTS assay to identify small molecule agonists of the AP-1 signaling pathway - cell viability counter screen (AID 1159525); further: nearly all actives have a fitted effect of over 55% in size
How it was run: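 Same-well cytotoxicity counter screen of the Tox21 10K library in ME-180 cells. The readout is ATP-dependent luminescence after 5 h compound treatment. Data are normalised to DMSO and tetra n-octyl ammonium bromide controls.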

[18] = qHTS assay to identify small molecule agonists of the AP-1 signaling pathway (AID 1159526)
[19] = target: Peroxisome proliferator-activated receptor delta (Homo sapiens) (UniProt Q03181); test: qHTS assay to identify small molecule antagonists of the peroxisome proliferator-activated receptor delta (PPARd) signaling pathway (AID 743215; active means well fitted inhibition curve with a large enough effect in the signal ratio in the repeat runs, not every such curve was filed as active; the % refers to the signal ratio;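 further: cells stimulated with agonist L165041 at 300 nM final during compound exposure; series mostly up to about 62 µM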)
How it was run: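 Here, a reporter line (HEK293H, beta-lactamase under a UAS) measures PPARd signaling. Compounds are tested against agonist L165041 at 300 nM final concentration over 17 h at 37 C, with fluorescence read after substrate.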

[20] = target: Retinoic acid receptor RXR-alpha (Homo sapiens) (UniProt P19793); test: qHTS assay to identify small molecule agonists of the RXR signaling pathway (AID 1159527); further: nearly all actives have a fitted effect of over 35% in size
Retinoic acid receptor RXR-alpha (Homo sapiens), sequence (P19793 whole entry, looked up): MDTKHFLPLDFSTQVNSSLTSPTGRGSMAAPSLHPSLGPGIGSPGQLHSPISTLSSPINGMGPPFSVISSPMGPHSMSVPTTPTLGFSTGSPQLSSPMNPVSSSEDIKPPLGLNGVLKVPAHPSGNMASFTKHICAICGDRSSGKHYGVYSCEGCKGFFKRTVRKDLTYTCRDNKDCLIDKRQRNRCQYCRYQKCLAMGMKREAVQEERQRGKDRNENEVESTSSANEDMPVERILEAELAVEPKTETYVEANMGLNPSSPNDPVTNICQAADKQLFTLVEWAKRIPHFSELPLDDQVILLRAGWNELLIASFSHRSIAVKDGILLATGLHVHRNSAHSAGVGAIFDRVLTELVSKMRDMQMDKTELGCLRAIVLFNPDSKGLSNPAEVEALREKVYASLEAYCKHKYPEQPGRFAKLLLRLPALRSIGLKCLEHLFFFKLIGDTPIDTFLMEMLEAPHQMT
How it was run: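 Agonist mode; 9-cis retinoic acid positive control. HEK 293T UAS-bla reporter cells, 2% charcoal-stripped FBS, 16 hr compound exposure at 37 C/5% CO2. LiveBLAzer B/G FRET substrate 2 hr RT; ex 405, em 460/530 nm.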

Measured: Potency

CCCCOC(O)CC (centres undefined)
not listed: [19] | [20]
inactive: all other assays above

O=C(NN1CCCC1)NS(=O)(=O)c1ccc(Cl)cc1
inactive: all assays above

CC[C@H](C)[C@@H](C(=O)O)n1sc2ccccc2c1=O
not listed: [5] | [19] | [20]
inactive: all other assays above

Cc1ccc(C(N)=O)cc1N
not listed: [4] | [6] | [19] | [20]
inactive: all other assays above

Nc1nc(N)c(-c2ccccc2)s1
not listed: [8] | [9] | [19] | [20]
inactive: all other assays above

N=C(N=C(N)N)N1CCOCC1
not listed: [5] | [8] | [9]
inactive: all other assays above

COC(=O)CSc1cc(N=c2sc(=O)n3n2CCCC3)c(F)cc1Cl
not listed: [3] | [5] | [10]
inactive: all other assays above

CCOC(=O)C1=NN(c2ccccc2)C(=O)C1
not listed: [1] | [10]
inactive: all other assays above
